# “And” between values parts separate entries of the source, which are not always exact repeats. Identical values can stand only once. Out of some 350,000 compounds screened, about 31,000 (8.9%) were called active. Entries that show only a call come without a potency. Not shown: some 15% with an inconclusive outcome. Calls come from the whole dose curve; as a rule, active = well fitted inhibition curve with a large enough effect; inconclusive = small, poorly fitted or top-dose-only effect; inactive = no such curve, though single readings can be large or run the other way. The full list was thinned out, with actives kept by preference. Some structures have more than one record in an assay (separate samples or runs), and their calls can disagree.
# Biological target: Histone-lysine N-methyltransferase EHMT2 (Homo sapiens) (UniProt Q96KQ7)
# Sequence (Q96KQ7 913-1193 limits assumed): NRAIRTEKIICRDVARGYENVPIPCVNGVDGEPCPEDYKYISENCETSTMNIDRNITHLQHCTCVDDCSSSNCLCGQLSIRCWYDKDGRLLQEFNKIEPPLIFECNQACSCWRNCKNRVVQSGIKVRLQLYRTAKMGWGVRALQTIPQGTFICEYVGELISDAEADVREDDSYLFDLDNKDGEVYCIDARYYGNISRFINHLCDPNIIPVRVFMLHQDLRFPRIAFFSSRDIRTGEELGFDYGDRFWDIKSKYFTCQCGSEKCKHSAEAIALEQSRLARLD
# Experiment: qHTS Assay for Inhibitors of Histone Lysine Methyltransferase G9a; note: nearly all actives have a fitted effect of over 75% in size
# Settings: G9a H3K9 monomethylation, AlphaScreen, 2 h; series mostly up to 59 µM
# Summary of the method: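 Chemiluminescent proximity detection of H3K9 monomethylation, read after 10 min bead incubation in the dark. Reaction: 20 nM G9a, 500 nM biotin-H3K9 peptide, 20 uM SAM cofactor, 2 h, room temperature, following 15 min enzyme-compound preincubation.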
# Potency is the fitted concentration of half-maximal effect.
Structure (SMILES),Potency,"activity, negative = inhibition"
Cc1ccc(C(C(=O)NCc2ccco2)N(CC2CCCO2)C(=O)Cn2nnc3ccccc32)cc1 (configuration not stated),,-31.8% [at 102 µM] (inactive)
Cc1occc1C(=O)NC1CCCN(Cc2ccc(CC(C)C)cc2)C1 (configuration not stated),inactive,
COc1ccc(OC)c(NC(=O)C2CCCN(S(=O)(=O)c3ccc4c(c3)CCCC(=O)N4)C2)c1 (configuration not stated),inactive,
CCCNC(=O)C(CC)n1nc(CC)n2c(cc3oc(C)cc32)c1=O (configuration not stated),inactive,
CC1(C)SC2C(NC(=O)COc3ccccc3)C(=O)N2C1C(=O)O (configuration not stated),inactive and 39.8 µM (active),
COc1ccc(OC)c(CCNC(=O)CCCn2c(=O)c3cccn3c3cccnc32)c1,inactive,
Cc1cccc(C)c1NC(=O)COC(=O)c1ccccc1O,inactive,
S=c1[nH]nc(-c2ccc(Cl)cc2)n1CC1CCCO1 (configuration not stated),7.94 µM (active),
Cc1cc(C)c(S(=O)(=O)N2CCC(C(=O)OCc3c(C)noc3C)CC2)c(C)c1,inactive,
CC(=O)Nc1ccc(S(=O)(=O)N2CCC(C(=O)N[C@@H](Cc3ccccc3)C(=O)O)CC2)cc1,,13.7% [at 102 µM] (inactive)
C=CCn1c(COc2ccccc2)nnc1SCC(=O)NCC(=O)OCC,inactive,
Cc1nonc1C1CCCN1C(=O)c1cc(COc2cccc(C(F)(F)F)c2)on1 (configuration not stated),inactive,
COc1cc(C(=O)NCCc2csc3nc(-c4ccccc4C)nn23)cc(OC)c1OC,inactive,
Cc1ccc(C)c(NC(=O)CCC(=O)NNC(=O)c2cccs2)c1,inactive,
O=C(Nc1ccccc1)c1cc2ccccc2[nH]1,inactive,
COCCn1c(C)cc(C(=O)COC(=O)/C=C/c2cccc(OC)c2)c1C,44.7 µM (active),
CCCc1cc(=O)[nH]c2nnc(SCC(=O)Nc3nnc(SCC)s3)n12,,-30.1% [at 102 µM] (inactive)
CCOC(=O)CSc1nccc(N(C)C)c1C#N,inactive,
Cc1ccc(C)c(OCC(=O)Nc2sc3c(c2C#N)CCCC3)c1C,inactive,
Cc1cc(-c2n[nH]c(=S)n2/N=C/C(Br)=C/c2ccccc2)n[nH]1,6.31 µM (active),
CCc1ccccc1NC(=O)CN(C)C(=O)c1cc(C2CC2)nn1-c1ccccc1,,14.2% [at 12.7 µM] (inactive)
O=C(N/N=C/c1cccc(Br)c1)c1ccc(N2CCCC2=O)cc1,79.4 µM (active),
COc1cccc(CN2CCNC(=O)C2CC(=O)N(C)CCc2ccccn2)c1 (configuration not stated),44.7 µM (active),
CC1CCC(NC(=O)c2ccc(N3CCCC3=O)cc2)CC1 (configuration not stated),inactive,
O=C(Cc1ccccc1)NNC(=O)C1CCN(c2ncccn2)CC1,inactive,
CCNC(=O)N1c2ccccc2Sc2ccccc21,inactive,
CCOc1ccc(NC(=O)c2cc(S(=O)(=O)N3CCCC3)c[nH]2)cc1,inactive,
